Results filed as inconclusive are left out. Values without a mark were called inactive. Activity calls are given as the source filed them. Calls follow the shape of the full dose curve.
These molecules were tested against Vitamin D3 receptor (Homo sapiens) (UniProt P11473) (assay: qHTS assay to identify small molecule agonists of the vitamin D receptor (VDR) signaling pathway (AID 743222)). Settings: HEK293T VDR-UAS-bla, beta-lactamase FRET ratio, 16 h; series mostly up to 63.5 µM.
Sequence of Vitamin D3 receptor (Homo sapiens) (P11473 whole entry, looked up): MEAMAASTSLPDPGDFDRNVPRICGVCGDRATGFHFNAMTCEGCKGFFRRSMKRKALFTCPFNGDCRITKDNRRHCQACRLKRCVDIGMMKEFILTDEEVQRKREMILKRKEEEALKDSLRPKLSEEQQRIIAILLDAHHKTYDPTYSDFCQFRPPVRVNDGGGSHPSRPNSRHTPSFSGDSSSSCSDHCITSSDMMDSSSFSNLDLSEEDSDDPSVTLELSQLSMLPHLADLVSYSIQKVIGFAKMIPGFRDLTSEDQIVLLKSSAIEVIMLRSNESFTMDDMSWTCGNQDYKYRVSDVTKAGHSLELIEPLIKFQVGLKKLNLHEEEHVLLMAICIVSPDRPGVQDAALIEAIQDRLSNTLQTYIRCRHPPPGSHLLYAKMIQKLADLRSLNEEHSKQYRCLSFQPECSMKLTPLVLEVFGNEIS
Source text: National Center for Advancing Translational Sciences [NCATS]
NIH Chemical Genomics Center [NCGC]
U.S. Environmental Protection Agency [EPA]
National Institutes of Environmental Health Sciences [NIEHS]
National Toxicology Program [NTP]
U.S. Food and Drug Administration [FDA]
The vitamin D receptor (VDR), a member of nuclear hormone receptor superfamily, plays a critical role in calcium homeostasis and bone metabolism. It is also involved in cell differentiation and growth, and thrombogenicity.
Tox21 Assay Protocol Summary:
VDR-bla cells were dispensed at 2,000 cells/6 uL/well into black wall/clear-bottom 1536-well plates using a Multidrop Combi (Thermo Fisher Scientific, Waltham, MA) dispenser. After the assay plates were incubated at a 37C and 5% CO2 for 4 h, 23 nL of compounds dissolved in DMSO, positive controls or DMSO only was transferred to the assay plate by a Pintool station (Kalypsys, San Diego, CA). The plates were incubated at 37C and 5% CO2 for 16 h. After 1 uL of LiveBLAzerTM B/G FRET substrate was added using a Bioraptr Flying Reagent Dispenser (FRD) workstation (Beckman Coulter, Indianapolis, IN, USA), the plates were incubated at room temperature for 2 h, and fluorescence intensity was measured by an Envision plate reader (PerkinElmer, Shelton, CT).
In the case of `CC(C)=CCCC(C)CCOC=O` (stereo not given), the outcome is reported as “inactive”. `COC(=O)N[C@H](C(=O)N[C@@H](Cc1ccccc1)[C@@H](O)CN(Cc1ccc(-c2ccccn2)cc1)NC(=O)[C@@H](NC(=O)OC)C(C)(C)C)C(C)(C)C` was tested, and the outcome was “inactive”. In the case of `CO[C@@]1(NC(=O)CSCC#N)C(=O)N2C(C(=O)O)=C(CSc3nnnn3C)CS[C@@H]21`, the outcome is reported as “inactive”. `CC1CN(c2ccccc2)NC1=O` (stereo not given) was tested, and the outcome was “inactive”. Work on `NC(Cc1ccc(F)cc1)C(=O)O` (stereo not given) yielded an activation of 5.15% [at 6.01 µM]. In the case of `NC(=O)NS(=O)(=O)c1ccc(Cl)cc1`, the outcome is reported as “inactive”. For `O=CCCc1ccccc1`, the outcome was “inactive”. In the case of `ICCc1ccccc1`, the outcome is reported as “inactive”. `CN(C)C(=O)NC1(c2ccccc2)CCN(CCC[C@]2(c3ccc(Cl)c(Cl)c3)CCCN(C(=O)c3ccccc3)C2)CC1` was tested, and the outcome was “inactive”. `O=c1[nH]cnc2c1ncn2[C@@H]1O[C@H](CO)[C@@H](O)[C@H]1O` was tested, and the outcome was “inactive”. In the case of `C=CC1CO1` (stereo not given), the outcome is reported as “inactive”. With `CC1=NN(c2cc(Cl)c(S(=O)(=O)O)cc2Cl)C(=O)C1N=Nc1ccc(S(=O)(=O)O)cc1` (stereo not given) the outcome was “inactive”. For `CC(=O)Nc1ccc(C)c(Cl)c1`, the outcome was “inactive”. In the case of `CCCCCCCCOC(=O)CCCCCCCCC(=O)OCCCCCCCC`, the outcome is reported as “inactive”. For `CC(=O)O[C@H]1CC[C@@]2(C)C(=CC[C@@H]3[C@@H]2CC[C@]2(C)C(C(C)=O)=CC[C@@H]32)C1`, the outcome was “inactive”. For `CCOC(=O)COc1ccc2c(c1)CC(NCC(O)c1cccc(Cl)c1)CC2` (stereo not given), the outcome was “inactive”. `CN(CCCN1c2ccccc2CCc2ccccc21)CC(=O)c1ccc(Cl)cc1` was tested, and the outcome was “inactive”. In the case of `CCOC(=O)C(Br)c1ccccc1` (stereo not given), the outcome is reported as “inactive”. `CCCc1c2oc(C(=O)O)cc(=O)c2cc2c(=O)cc(C(=O)O)n(CC)c12` was tested, and the outcome was “inactive”. In the case of `CC/C=C\CCOC(=O)CCCCC`, the outcome is reported as “inactive”. For `CCC/C=C/CO`, the outcome was “inactive”. `C=C(C)C(=O)OCCOP(=O)(O)O` was tested, and the outcome was “inactive”. `O=C(O)c1ccccc1Nc1cc(Cl)ccc1C(=O)O` was tested, and the outcome was “inactive”. For `CCc1nnc(NS(=O)(=O)c2ccc(N)cc2)s1`, the outcome was “inactive”. In the case of `COc1cc(Cl)ccc1Cl`, the outcome is reported as “inactive”. `CN(C)CCOc1ccccc1Cc1ccccc1` was tested, and the outcome was “inactive”. `O=C(CCCl)NCc1ccccc1` was tested, and the outcome was “inactive”. For `CCCCCCCCCCCCCCCCOP(=O)([O-])OCC[N+](C)(C)C`, the outcome was “inactive”. For `CCN(CC)C(=O)N(CC)CC`, the outcome was “inactive”. With `Cc1c(-c2ccccc2)oc2c(C(=O)OCCN3CCCCC3)cccc2c1=O` the outcome was “inactive”. For `NC(=O)Cc1cccc(C(=O)c2ccccc2)c1N`, the outcome was “inactive”. With `Cc1ccc([N+](=O)[O-])cc1Cl` the outcome was “inactive”. With `OCC(CBr)(CBr)CBr` the outcome was “inactive”. `CC1(C)S[C@@H]2[C@H](NC(=O)C(C(=O)O)c3ccccc3)C(=O)N2[C@H]1C(=O)O` (stereo not given in full) was tested, and the outcome was “inactive”. `Cc1cc2nc(N)sc2cc1C` was tested, and the outcome was “inactive”. For `CC(C)O`, the outcome was “inactive”. For `C[C@@H]1CN(c2c(F)c(F)c3c(=O)c(C(=O)O)cn(C4CC4)c3c2F)C[C@H](C)N1`, the outcome was “inactive”. In the case of `NC/C=C/C(=O)O`, the outcome is reported as “inactive”. For `Cc1cn([C@@H]2O[C@H](CO)[C@@H](O)[C@@H]2F)c(=O)[nH]c1=O`, the outcome was “inactive”. With `O=C1CCC(C2CCCCC2)CC1` the outcome was “inactive”.

From PubChem BioAssay (Tox21)
% is scaled to controls: 0 for no effect and ±100 for the full control effect.
